Source: PubChem BioAssay AID1918990 (ICCB-Longwood Screening Facility, Harvard Medical School, 2023)
Hit rate of the full screen: of about 29,000 compounds, about 85 (0.3%) were called active.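 How the source made its calls: active means replicate mean overnight rise in green fluorescent reporter signal, 3 or more SD over negative controls; inactive means the rest.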 What follows is part of a selection rich in actives, with near analogues and random picks from the rest. Square brackets hold non-standard residues; d marks the D form. Side chains are listed from the residue outwards. Peptide text beside a SMILES is read from it. * marks the point of attachment. X1 = CCC(C)C(N)C1=NC(C(=O)*)CS1; Orn = NCCC[CH](N)C(=O)O

assay: activators of Burkholderia fixLJ two-component system, primary screen, B. multivorans, GFP reporter (AID 1918990); conditions: B. multivorans fixK-promoter GFP reporter, 18 h; stronger effect = higher value

z-score, inactive:
CC(=O)c1c(C)n(S(=O)(=O)c2ccc(Cl)cc2)c2ccc(NS(=O)(=O)c3ccc(Cl)cc3)cc12 -0.71
CCCCOCC(=O)N1CCCC(c2ccn(CC(=O)O)n2)C1 (stereo not drawn) -2.17
CC(C)CC(=O)C1CCCN(C(=O)c2ccc(N3CCC(O)CC3)nc2)C1 (stereo not drawn) 0.49
Cc1cc(C)nc(CCNC(=O)N(Cc2ccncc2)CC2CCC(=O)N2)n1 (stereo not drawn) 0.83
COCCCCCC(=O)N1CC(O)C(Cc2cnccn2)C1 (stereo not drawn) 0
CCC(C)C(N)C1=NC(C(=O)NC(CC(C)C)C(=O)NC(CCC(=O)O)C(=O)NC(C(=O)NCCCCC2NC(=O)C(CC(N)=O)NC(=O)C(CC(=O)O)NC(=O)C(Cc3cnc[nH]3)NC(=O)C(Cc3ccccc3)NC(=O)C(C(C)CC)NC(=O)C(CCCN)NC2=O)C(C)CC)CS1 (stereo not drawn) (cyclo(DNK([Ile-Glu-Leu-X1])[Orn]IFH); configuration not given here) -0.77
Cc1cc(OCC(=O)Nc2ncn[nH]2)c(C)c(C)c1Br 0.56
CCCN1CCN(CCCNC(=O)Cn2nc(CC)n3c(cc4occc43)c2=O)CC1 0.72
Cc1ccc(C(=O)Nc2ccccc2F)cc1S(=O)(=O)N1CCOCC1 -1.43
O=C(c1n[nH]c2ccccc12)N1CCc2nc(-c3cccc(F)c3)[nH]c2C1 -1.33
COc1ccccc1CNC(=O)CCCn1c(=O)c2ccccc2n(CC(=O)Nc2ccc(C)cc2Cl)c1=O -1.06
COc1cc2nc(NCC(C)c3ccccc3)n3nc(-c4ccccc4)nc3c2cc1OC (stereo not drawn) -0.67
COc1ccc(CNC(=O)Cn2nnc(-c3ccc(S(C)(=O)=O)cc3)n2)cc1 0.3
O=C(CCc1cccc(Cl)c1)NC1COCC1Cc1ccncc1 (stereo not drawn) -0.84
CN(C)C(=O)N1CCC(C(=O)NC2COCC2Cc2ccncc2)CC1 (stereo not drawn) -2.62
CC(C)(C)NC(=O)CSc1nc(-c2ccc(F)cc2)cc(C(F)(F)F)n1 -1.55
COc1ccc(CNC(=O)Cc2coc3ccc(C(C)C)cc23)cc1 -1.14
O=C1CC(c2nnc(Cc3ccc(Cl)cc3)o2)CN1c1ccccc1 (stereo not drawn) 0.07
COc1cccc(CNC(=O)CCC(=O)N2CC3CCCN3c3ccccc32)c1 (stereo not drawn) -0.45
Cc1nc2nc(SCC(=O)N(Cc3ccccc3)C(C)C)nn2c(C)c1Cc1ccccc1Cl -2.35
Cc1ccc(C)c(Nc2nnc(-c3ccc(C)c(S(=O)(=O)N4CCCCC4)c3)c3ccccc23)c1 -0.47
Cc1nn(C)c2c1C(NC(=O)c1cc(CC(C)C)on1)CCC2 (stereo not drawn) -0.15
Cn1nnnc1SCCNCc1ccc(Cl)c(Cl)c1 -2.02
CCOc1ccc(-c2cc3nc(C4CCN(C(=O)OC(C)(C)C)CC4)c(C(=O)Nc4cccc(CC)c4)cn3n2)cc1 -0.21
Cc1ccc(NC(=O)C(Cc2ccccc2)NS(=O)(=O)c2ccc3c(c2)oc(=O)n3C)cc1C (stereo not drawn) 0.54
COc1ccc(-c2nc3ccccc3o2)cc1NC(=O)c1cc([N+](=O)[O-])ccc1N1CCOCC1 -1.81
COC(=O)c1ccc(NC(=O)c2cccc3c2C(=O)N(C2CCCCC2)C3)cc1 -0.11
COc1ccc(OC)c(-c2nc(CN3CCNC(=O)CC3)c(C)o2)c1 -1.03
COc1ccc(-c2noc(CSc3nc(C)cc(=O)[nH]3)n2)cc1OC -1.97
Cc1ccc(C(=O)NCCc2nc(N)cc(=O)[nH]2)n1C(F)F -0.52
Cc1ccc2oc3c(c(=O)c2c1)C(c1ccc(O)cc1)N(Cc1ccc2c(c1)OCO2)C3=O (stereo not drawn) -1.07
Cn1c(=O)nc2n(-c3ccc(Br)cc3)c3cccc(Cl)c3cc-2c1=O -1.2
Cn1c(=O)c2c(nc(SCC(=O)Nc3ccc(F)cc3)n2Cc2ccc(Cl)cc2)n(C)c1=O -2.04
COC(=O)c1c(NC(=O)c2cc(=O)c3c(C)cc(C)cc3o2)sc2c1CCCC2 -1.12
CC(Cn1cccn1)NC1CCN(C(=O)c2cccnc2)CC1 (stereo not drawn) -2
COc1ccccc1CNC(=O)Cn1nccc1C1CCCNC1 (stereo not drawn) 0
Cn1c(=O)c2c(nc(SCC(=O)Nc3ccc(F)cc3)n2Cc2ccccc2)n(C)c1=O -1.14
CCCC(=O)Nc1cc2nn(-c3ccccc3)nc2cc1C -0.72
Cc1ccc(S(=O)(=O)N2CCCC(C(=O)CCc3ccccc3)C2)s1 (stereo not drawn) -1.15
COCC1C(NS(=O)(=O)c2ccc(F)cc2C)C2CCOC21 (stereo not drawn) -0.38
CCOC(=O)c1cc2c(=O)n3ccccc3nc2n(CCCOC)c1=NC(=O)C(C)(C)Oc1ccc(Cl)cc1 -0.51
CCc1cc2c(cc(C(=O)OC)n2Cc2nc(-c3ccc(C)cc3)oc2C)s1 -0.09
COc1cc(NS(=O)(=O)c2cccs2)cc(OC)c1 -1.05
COc1ccccc1Nc1cc(C(=O)NCCCN(C)C2CCCCC2)c2ccccc2n1 -0.07
COCCN(CC=Cc1ccccc1)Cc1ccc2nonc2c1 0.18
COc1cccc(OCCn2c(-c3ccc(Br)cc3)nc3ccccc3c2=O)c1 -1.26
Cc1[nH]c(=O)[nH]c(=O)c1CC(=O)NCc1ccc(-c2ncon2)cc1 -1.58
COc1ccc(CNc2nc(-c3ccccc3)nn2C(=O)c2ccccc2OC)cc1 0.5
CNC(=O)c1cccc(NC(=O)CCCc2cccs2)c1C -1.26
Cc1c(C(=O)N2CCC3(CC2)OCCCC3O)n(C)c2ccccc12 (stereo not drawn) -0.28
COc1cccc(CNC(=O)c2cc(=O)[nH]c3ccc(S(=O)(=O)N4CCCCC4)cc23)c1 -0.5
CC(C)c1nnsc1C(=O)Nc1ccc(CC(=O)NC2CC2)cc1 -0.11
COc1ccc2c(c1)c(=O)c(S(=O)(=O)c1ccc(F)cc1)cn2CC(=O)Nc1ccc(C)cc1C -1.75
